For two compounds, outcome and Potency results are on record in PubChem BioAssay (NCATS).

Structures are written as SMILES. Records with an inconclusive call do not appear. The source made the active and inactive calls. Unless noted, calls come from the whole dose curve; as a rule, active = well fitted curve in the direction sought with a large enough effect; inconclusive = small, poorly fitted or top-dose-only effect, or another doubt; inactive = no such curve, though single readings can be large; an effect the other way counts as inactive or inconclusive.

Experiment [1] deals with ATP-dependent DNA helicase Q1 (Homo sapiens) (UniProt P46063). Kind of experiment: qHTS Validation Assay for Inhibitors of RecQ-Like Dna Helicase 1 (RECQ1) (AID 2353). The following applies: recombinant RECQ1 helicase DNA unwinding assay; series mostly up to 25.6 µM. The gist of the method:
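50 nM RECQ1T1 preincubated 15 min with compound in Tris pH 8.0 buffer with MgCl2, DTT, Tween-20 and 2.5 ug/ml poly(dI-dC); started with 200 nM TAMRA/BHQ-2 forked duplex and 2 mM ATP. Unwinding read as fluorescence (525/598 nm), two reads 2 h apart.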
On the technique in general: Quantitative high-throughput screening tests each substance at several concentrations.

For experiment [2], the target named is RecQ-like DNA helicase BLM (Homo sapiens) (UniProt P54132). Kind of experiment: qHTS Validation Assay for Inhibitors of Bloom's syndrome helicase (BLM) (AID 2364). The following applies: BLM helicase DNA unwinding, fluorescence, in vitro; series mostly up to 57.1 µM. The essentials: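 50 nM BLM preincubated 15 min at room temperature with compound in pH 8.0 Tris buffer containing 2.5 ug/ml poly(dI-dC); started with 200 nM TAMRA/BHQ-2 forked duplex and 2 mM ATP (final). Unwinding read as TAMRA fluorescence increase, two reads 2 h apart.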

The nature of experiment [3]: Quantitative high throughput screen for delayed death inhibitors of the malarial parasite plastid, 96 hour incubation (AID 488745). Note: potency is the fitted concentration of half-maximal effect; nearly all actives have a fitted effect of over 70% in size. The settings on record: Plasmodium falciparum growth. The gist of the method:
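Luciferase-expressing P. falciparum in erythrocytes (2% hematocrit, 0.1% parasitemia) incubated with compound for 96 h at 37 C, 5% CO2, in RPMI 1640 with 0.5% Albumax. Growth inhibition read as decreased luminescence.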

A short description of experiment [4]: Quantitative high throughput screen for delayed death inhibitors of the malarial parasite plastid, 48 hour incubation (AID 488752). Note: potency is the fitted concentration of half-maximal effect; nearly all actives have a fitted effect of over 65% in size. The following applies: Plasmodium falciparum growth. The essentials:
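Erythrocytes infected with firefly luciferase-expressing P. falciparum (2% hematocrit, 0.1% parasitemia) cultured with compound for 48 h at 37 C, 5% CO2, in RPMI 1640/0.5% Albumax. Growth inhibition read as loss of luminescence.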

For experiment [5], the target named is M-phase phosphoprotein 8 (Homo sapiens) (UniProt Q99549). Kind of experiment: qHTS Validation Assay for Inhibitors for MPP8 Chromodomain Interactions with Methylated Histone Tails (AID 488949). Note: top concentration of the series differs between compounds; nearly all actives have a fitted effect of over 55% in size. The settings on record: AlphaScreen MPP8 binding to H3K9me3 peptide; series mostly up to 114 µM. The essentials: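 MPP8 (50 nM) was preincubated with biotinylated H3(1-18)K9me3 peptide (50 nM) in PBS pH 7.4, 0.01% Tween-20 for 30 min at room temperature, then with compounds for 30 min; binding was detected by AlphaScreen.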

The nature of experiment [6]: qHTS for differential inhibitors of proliferation of Plasmodium falciparum line Dd2 (AID 1882). Note: nearly all actives have a fitted effect of over 65% in size. The following applies: series mostly up to 28.7 µM. The essentials: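 Dd2-infected erythrocytes (0.3% parasitemia, 2.5% hematocrit final) incubated with compound 72 h at 37 C, 5% CO2; lysed with saponin/Triton buffer containing SYBR Green I, incubated overnight in the dark, then read by fluorescence (485/535 nm). Normalized to 0.29 uM artemisinin and DMSO.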

Experiment [7] is described as follows: qHTS for differential inhibitors of proliferation of Plasmodium falciparum line W2 (AID 1883).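 Note: potency is the fitted concentration of half-maximal effect; parasites grown with compound for 72 h before lysis and staining.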 The following applies: Plasmodium falciparum W2 proliferation inhibition.
Experiment [8] is described as follows: qHTS for differential inhibitors of proliferation of Plasmodium falciparum line HB3 (AID 1886).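 Note: parasites grown with compound for 72 h before SYBR Green readout.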 The following applies: series mostly up to 28.7 µM.
Experiment [9] can be described thus: Cytometric Cell-Based qHTS for Inhibitors of the mTORC1 Signaling Pathway in MEF (Tsc2-/-, p53-/-) Cells (AID 2660).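 Note: percent of cells above a phospho-rpS6 to PI ratio cutoff in each well.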 The following applies: mTORC1 pathway cytometry; series mostly up to 38.3 µM. The essentials: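 Readout: Alexa-488 phospho-rpS6 (Ser235/236) intensity divided by PI intensity, thresholded against 7.5 nM rapamycin wells and reported as % positive cells. PI cell count served as the viability measure. Compound exposure was 24 hrs at 37 degree Celsius.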

A short description of experiment [10]: High Content Imaging Cell-Based qHTS for Inhibitors of the mTORC1 Signaling Pathway in MEF (Tsc2-/-, p53-/-) Cells (AID 2666).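 Note: percent of cells scored positive for phospho-rpS6 Ser235/236 immunostaining by imaging.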 The following applies: at 38.3 µM (top of the series). The essentials:
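Phospho-rpS6 (Ser235/236) immunofluorescence, normalized and scored as % positive cells using rapamycin and DMSO controls, was read in empty-vector Tsc2-/-, p53-/- MEFs after 24 h compound exposure at 37 C; propidium iodide counted cells.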

Experiment [11] can be described thus: High Content Imaging Cell-Based qHTS for Inhibitors of the mTORC1 Signaling Pathway in MEF Cells (AID 2667).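 Note: Tsc2-/- p53-/- MEFs stably re-expressing wild-type Tsc2 exposed 24 h.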 The settings on record: series mostly up to 38.3 µM. The essentials:
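WT MEFs (Tsc2-/-, p53-/- re-expressing Tsc2), in DMEM + 10% FBS, were treated with compound for 24 h at 37 C. Cells were then fixed and stained for phospho-rpS6 Ser235/236 with propidium iodide as cell count. Values are % positive cells, with thresholds set against rapamycin-treated cells.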

Experiment [12] in a line: Validation screen for small molecules that induce DNA re-replication in MCF 10A normal breast cells (AID 463097). Note: nearly all actives have a fitted effect of over 60% in size. The following applies: MCF 10A cells, DNA re-replication phenotype imaging; series mostly up to 46.1 µM. The essentials: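 Readout: Hoechst nuclear fluorescence intensity, 405 ex / 500-530 em, by scanning plate imager; re-replication scored as increase in nuclei with elevated DNA content. Cells exposed to compound 48 hr, 37 C, 5% CO2 beforehand.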

In experiment [13] the target is Ubiquitin carboxyl-terminal hydrolase 2 (Homo sapiens) (UniProt O75604). Kind of experiment: qHTS Validation Assay for Inhibitors of Ubiquitin-specific Protease USP2a Using CHOP2 as the Reporter (AID 463106). The settings on record: USP2a cleavage of CHOP2 reporter, enzymatic; series mostly up to 38.3 µM. The essentials: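 USP2 core (10 nM final) was preincubated with compound 30 min at RT in pH 8.0 Tris/CaCl2/beta-ME/CHAPS buffer. Ub-CHOP2 and reporter substrate (25 nM final each) were then added, with fluorescence (Ex 485/Em 531) read after 60 min. Data were normalized to NEM full inhibition and fitted to concentration-response curves.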

In experiment [14] the target is DNA polymerase III PolC-type (Bacillus subtilis (strain 168)) (UniProt P13267). Kind of experiment: qHTS Validation Assay for the Inhibitors of DNA Replication in Gram-Positive Bacteria (AID 485295).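 Note: PicoGreen fluorescence of double-stranded DNA made on primed circular M13 template.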 The following applies: Gram-positive bacterial DNA replication assay; series mostly up to 57.1 µM. The essentials: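 Reconstituted B. subtilis holoenzyme (Pol III, beta clamp, SSB, primase) was preincubated with compound at room temperature, then given single-stranded circular M13Gori plus dNTPs and NTPs. EDTA-containing PicoGreen stopped the reaction, and dsDNA product was read by fluorescence.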

Experiment [15] concerns the target Tumor susceptibility gene 101 protein (Homo sapiens) (UniProt Q99816). Kind of experiment: qHTS Validation Assay for Iinhibitors of HIV-1 Budding by Blocking the Interaction of PTAP/TSG101 (AID 485342; calls by dose curve). The following applies: TSG101-PTAP binding, fluorescence polarization, 4-point titration; series mostly up to 115 µM. The essentials:
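Tsg101 binding domain (10 uM final) in pH 7.5 HEPES/NaCl/Tween 20/EDTA/TCEP buffer was mixed with pin-transferred compounds, then FITC-labeled PTAP peptide (50 nM final) was added; after 20 min at r.t., fluorescence polarization was read.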

Experiment [16] deals with Beta-2 adrenergic receptor (Homo sapiens) (UniProt P07550). Kind of experiment: qHTS validation assay of beta-arrestin-biased ligands of beta2-adrenergic receptor (AID 485366). The settings on record: cell-based beta-arrestin recruitment to ADRB2, qHTS; series mostly up to 46.1 µM. The gist of the method: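 Tango cells (recombinant beta2-AR with recombinant beta-arrestin; recruitment releases tTA driving luciferase) were treated with compounds titrated up to 46 microM for 18 hr at 37 degrees C. Luminescence gave %Activity, and concentration-response curves were curve-classified.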

For experiment [17], the target named is ATP-dependent 6-phosphofructokinase (Trypanosoma brucei brucei) (UniProt O15648). Kind of experiment: qHTS Validation Assay to Find Inhibitors of T. brucei phosphofructokinase (AID 485368). The following applies: T. brucei PFK enzyme assay, qHTS 7-point titration; at 57.5 µM (top of the series). The essentials:
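Compounds (up to 57 uM, titration series) were pinned into substrate buffer, then 1.25 nM PFK added; after 45 min at room temperature, ADP product was quantified by ADP-Glo luminescence and concentration-response curves fitted.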

Experiment [18] deals with Thioredoxin reductase 1, cytoplasmic (Rattus norvegicus) (UniProt O89049). Kind of experiment: qHTS Assay for Substrates of Mammalian Selenoprotein Thioredoxin Reductase 1 (TrxR1) (AID 488772).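 Note: NADPH fluorescence in the first read after selenite addition and not the 8 min delta; a drop in NADPH fluorescence below the no-compound background marks a TrxR1 substrate.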 The settings on record: purified TrxR1, NADPH consumption substrate assay; series mostly up to 57.1 µM. The gist of the method:
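Quantitative HTS in Tris-HCl buffer at pH 7.5 with EDTA and Tween-20, using rat TrxR1, 400 uM NADPH and 400 uM selenite (final). A fall in initial NADPH fluorescence relative to background marked substrate behaviour.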

The target is the same in experiment [19]. Kind of experiment: qHTS Assay for Inhibitors of Mammalian Selenoprotein Thioredoxin Reductase 1 (TrxR1) (AID 488773).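 Note: drop in NADPH fluorescence over an 8 min run after selenite addition; nearly all actives have a fitted effect of over 40% in size.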 The settings on record: purified TrxR1 enzyme activity; series mostly up to 57.1 µM. The essentials: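 Steps: enzyme (90 nM) plus NADPH (400 uM final), 5 min at ~22 deg C; compound added, 15 min; selenite (400 uM final) added; fluorescence followed for 8 min. Concentration-response curves derived from the normalized delta values.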

In experiment [20] the target is Flap endonuclease 1 (Homo sapiens) (UniProt P39748). Kind of experiment: qHTS Validation Assay for the Inhibitors of Human Flap endonuclease 1 (FEN1) (AID 488816). The settings on record: FEN1 nuclease activity, fluorogenic DNA substrate; series mostly up to 57.1 µM. The gist of the method: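 Human FEN1 (10 nM) preincubated 15 min at room temperature with compounds, then flap DNA substrate added at 50 nM final. Fluorescence read at 0 and 15 min; concentration-response fitted with four-parameter Hill equation.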
Chain of Flap endonuclease 1 (Homo sapiens) (P39748 whole entry, looked up): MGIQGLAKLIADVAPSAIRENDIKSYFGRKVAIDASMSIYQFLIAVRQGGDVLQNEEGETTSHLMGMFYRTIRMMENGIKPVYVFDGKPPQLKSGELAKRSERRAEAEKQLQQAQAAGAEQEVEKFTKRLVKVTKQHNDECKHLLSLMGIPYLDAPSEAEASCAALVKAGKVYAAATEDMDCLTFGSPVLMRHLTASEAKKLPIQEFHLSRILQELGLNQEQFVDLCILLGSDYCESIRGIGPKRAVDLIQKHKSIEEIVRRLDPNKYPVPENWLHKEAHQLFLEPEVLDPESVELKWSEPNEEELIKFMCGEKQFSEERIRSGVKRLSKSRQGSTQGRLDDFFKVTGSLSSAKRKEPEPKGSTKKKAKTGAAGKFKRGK

Chain of M-phase phosphoprotein 8 (Homo sapiens) (Q99549 whole entry, looked up): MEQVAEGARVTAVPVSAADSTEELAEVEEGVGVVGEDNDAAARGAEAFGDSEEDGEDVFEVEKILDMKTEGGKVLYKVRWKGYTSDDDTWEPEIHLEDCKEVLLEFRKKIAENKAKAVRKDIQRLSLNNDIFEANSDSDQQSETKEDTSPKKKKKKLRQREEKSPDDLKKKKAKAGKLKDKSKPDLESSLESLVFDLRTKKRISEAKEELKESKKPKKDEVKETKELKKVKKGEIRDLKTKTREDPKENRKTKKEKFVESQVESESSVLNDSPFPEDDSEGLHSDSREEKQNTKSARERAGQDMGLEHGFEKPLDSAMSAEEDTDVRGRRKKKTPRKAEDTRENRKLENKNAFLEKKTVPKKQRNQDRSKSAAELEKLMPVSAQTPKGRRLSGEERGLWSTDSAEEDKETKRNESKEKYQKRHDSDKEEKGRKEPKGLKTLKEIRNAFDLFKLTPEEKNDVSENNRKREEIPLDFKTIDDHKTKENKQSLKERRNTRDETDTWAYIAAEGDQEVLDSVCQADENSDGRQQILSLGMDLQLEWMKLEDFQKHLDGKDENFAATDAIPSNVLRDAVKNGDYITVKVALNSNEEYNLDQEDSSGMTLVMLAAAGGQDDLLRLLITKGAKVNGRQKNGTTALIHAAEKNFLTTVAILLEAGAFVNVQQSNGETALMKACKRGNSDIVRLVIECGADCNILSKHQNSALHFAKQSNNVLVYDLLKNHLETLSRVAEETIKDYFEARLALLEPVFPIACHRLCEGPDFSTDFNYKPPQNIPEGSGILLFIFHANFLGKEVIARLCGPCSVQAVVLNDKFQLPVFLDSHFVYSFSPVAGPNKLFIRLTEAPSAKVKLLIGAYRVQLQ
Chain of ATP-dependent DNA helicase Q1 (Homo sapiens) (P46063 whole entry, looked up): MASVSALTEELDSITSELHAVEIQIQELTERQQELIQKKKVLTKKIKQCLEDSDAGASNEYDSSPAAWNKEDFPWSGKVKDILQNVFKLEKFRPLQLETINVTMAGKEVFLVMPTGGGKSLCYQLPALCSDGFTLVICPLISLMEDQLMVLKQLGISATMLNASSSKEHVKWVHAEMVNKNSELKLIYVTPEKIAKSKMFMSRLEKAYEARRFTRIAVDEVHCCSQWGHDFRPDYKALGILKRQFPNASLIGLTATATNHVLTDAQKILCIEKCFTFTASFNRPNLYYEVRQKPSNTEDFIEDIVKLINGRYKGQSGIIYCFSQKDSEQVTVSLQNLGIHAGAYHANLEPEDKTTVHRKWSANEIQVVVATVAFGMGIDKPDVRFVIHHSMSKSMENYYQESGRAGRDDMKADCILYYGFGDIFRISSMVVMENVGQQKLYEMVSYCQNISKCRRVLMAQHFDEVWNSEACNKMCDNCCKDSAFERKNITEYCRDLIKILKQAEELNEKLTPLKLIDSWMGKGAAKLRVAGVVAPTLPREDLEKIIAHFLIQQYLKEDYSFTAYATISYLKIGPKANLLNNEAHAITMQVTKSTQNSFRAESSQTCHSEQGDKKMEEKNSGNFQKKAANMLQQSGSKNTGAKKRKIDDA
Chain of Thioredoxin reductase 1, cytoplasmic (Rattus norvegicus) (O89049 whole entry, looked up): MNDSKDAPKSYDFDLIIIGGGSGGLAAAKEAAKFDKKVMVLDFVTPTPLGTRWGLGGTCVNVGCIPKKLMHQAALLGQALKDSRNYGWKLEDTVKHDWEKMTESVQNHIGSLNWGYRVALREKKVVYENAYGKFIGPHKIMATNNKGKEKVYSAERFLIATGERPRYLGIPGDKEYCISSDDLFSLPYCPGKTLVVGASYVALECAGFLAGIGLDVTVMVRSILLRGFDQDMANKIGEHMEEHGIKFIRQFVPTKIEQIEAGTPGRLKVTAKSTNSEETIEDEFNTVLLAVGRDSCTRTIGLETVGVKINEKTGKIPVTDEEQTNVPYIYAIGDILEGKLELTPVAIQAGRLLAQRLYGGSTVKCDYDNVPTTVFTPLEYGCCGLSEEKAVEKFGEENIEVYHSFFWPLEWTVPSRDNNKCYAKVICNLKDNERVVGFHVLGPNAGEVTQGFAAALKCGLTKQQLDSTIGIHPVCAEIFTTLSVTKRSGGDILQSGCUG
Chain of RecQ-like DNA helicase BLM (Homo sapiens) (P54132 whole entry, looked up): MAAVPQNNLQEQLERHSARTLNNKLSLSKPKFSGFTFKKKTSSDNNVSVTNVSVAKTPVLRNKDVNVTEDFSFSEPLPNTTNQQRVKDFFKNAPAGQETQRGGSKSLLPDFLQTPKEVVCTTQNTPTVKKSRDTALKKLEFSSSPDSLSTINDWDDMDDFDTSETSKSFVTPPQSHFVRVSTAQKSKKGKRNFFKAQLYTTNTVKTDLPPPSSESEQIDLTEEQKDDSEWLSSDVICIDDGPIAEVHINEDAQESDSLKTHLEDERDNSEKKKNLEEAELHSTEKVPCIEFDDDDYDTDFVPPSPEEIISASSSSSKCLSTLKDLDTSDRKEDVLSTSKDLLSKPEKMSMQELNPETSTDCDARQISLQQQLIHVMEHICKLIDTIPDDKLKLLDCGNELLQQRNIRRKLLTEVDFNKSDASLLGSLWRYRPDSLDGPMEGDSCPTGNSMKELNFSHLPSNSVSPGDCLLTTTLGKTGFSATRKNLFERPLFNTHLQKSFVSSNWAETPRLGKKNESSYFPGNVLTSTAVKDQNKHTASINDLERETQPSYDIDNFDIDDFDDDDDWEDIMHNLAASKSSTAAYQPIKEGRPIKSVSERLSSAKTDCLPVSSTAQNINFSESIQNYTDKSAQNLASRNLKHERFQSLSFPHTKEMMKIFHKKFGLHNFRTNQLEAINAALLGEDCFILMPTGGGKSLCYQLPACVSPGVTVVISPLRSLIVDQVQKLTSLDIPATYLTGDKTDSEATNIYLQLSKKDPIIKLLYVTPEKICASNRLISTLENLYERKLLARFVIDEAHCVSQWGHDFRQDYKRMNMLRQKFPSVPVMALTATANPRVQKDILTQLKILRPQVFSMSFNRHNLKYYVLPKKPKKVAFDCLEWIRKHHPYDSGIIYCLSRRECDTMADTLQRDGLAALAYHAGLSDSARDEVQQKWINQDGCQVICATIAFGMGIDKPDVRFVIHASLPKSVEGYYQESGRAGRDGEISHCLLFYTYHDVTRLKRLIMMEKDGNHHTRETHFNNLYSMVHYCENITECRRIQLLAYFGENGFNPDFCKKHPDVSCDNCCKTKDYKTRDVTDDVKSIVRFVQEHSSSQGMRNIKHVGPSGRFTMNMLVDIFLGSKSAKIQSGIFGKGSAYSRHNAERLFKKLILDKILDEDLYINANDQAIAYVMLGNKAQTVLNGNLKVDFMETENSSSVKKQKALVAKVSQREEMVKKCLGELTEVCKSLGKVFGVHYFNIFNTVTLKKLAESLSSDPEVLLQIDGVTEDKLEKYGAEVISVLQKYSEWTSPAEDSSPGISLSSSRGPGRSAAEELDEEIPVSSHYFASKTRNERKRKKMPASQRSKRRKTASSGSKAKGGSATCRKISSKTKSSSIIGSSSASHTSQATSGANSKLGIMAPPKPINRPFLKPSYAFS
Chain of Tumor susceptibility gene 101 protein (Homo sapiens) (Q99816 whole entry, looked up, the tested form may be a part): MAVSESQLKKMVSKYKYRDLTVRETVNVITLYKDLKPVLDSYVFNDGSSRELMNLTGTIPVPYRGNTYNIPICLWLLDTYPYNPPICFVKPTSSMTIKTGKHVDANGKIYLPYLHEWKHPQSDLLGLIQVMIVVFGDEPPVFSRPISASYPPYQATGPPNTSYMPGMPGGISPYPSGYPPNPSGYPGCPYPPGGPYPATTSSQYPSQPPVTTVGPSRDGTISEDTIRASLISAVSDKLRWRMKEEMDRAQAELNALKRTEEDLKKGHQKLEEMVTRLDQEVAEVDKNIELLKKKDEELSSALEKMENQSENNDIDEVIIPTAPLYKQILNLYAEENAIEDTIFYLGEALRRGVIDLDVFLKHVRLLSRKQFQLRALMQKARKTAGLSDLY
Chain of ATP-dependent 6-phosphofructokinase (Trypanosoma brucei brucei) (O15648 whole entry, looked up): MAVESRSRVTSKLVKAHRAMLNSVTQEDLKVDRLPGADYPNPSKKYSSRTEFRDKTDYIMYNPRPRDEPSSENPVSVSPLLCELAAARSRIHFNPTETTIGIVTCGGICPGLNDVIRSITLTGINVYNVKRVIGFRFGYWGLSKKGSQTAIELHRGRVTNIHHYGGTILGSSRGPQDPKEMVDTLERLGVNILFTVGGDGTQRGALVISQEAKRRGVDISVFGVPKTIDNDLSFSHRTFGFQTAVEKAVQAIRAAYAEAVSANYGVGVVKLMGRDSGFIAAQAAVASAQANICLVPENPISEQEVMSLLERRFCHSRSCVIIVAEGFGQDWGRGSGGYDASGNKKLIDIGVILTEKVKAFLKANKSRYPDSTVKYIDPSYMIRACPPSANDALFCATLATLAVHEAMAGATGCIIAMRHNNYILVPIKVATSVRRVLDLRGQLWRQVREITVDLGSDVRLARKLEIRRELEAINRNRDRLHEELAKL

`CC[C@H](CO)Nc1nc(NCc2ccccc2)c2ncn(C(C)C)c2n1`: the outcome in experiment [1], in [2] and in experiment [5] was inactive. Further, the Potency in [3] was 1.04 µM (active); in experiment [4], 4.65 µM (active).
Take `O=c1c2ccccc2nc2n1CCc1c-2[nH]c2ccccc12`: the compound was called inactive in experiment [6], in [8], in [1], in [9], in [10] and in experiment [11]. Besides, the call in experiment [12], in experiment [13], in experiment [14], in [15], in experiment [16] and in experiment [17] was inactive. For the same compound, the outcome in experiment [18], in experiment [19], in [20] and in [5] was inactive. The Potency in experiment [7] was 12.6 µM (active).
